# Experiments:
# [1] = target: T1, Ephrin type-B receptor 1 (Homo sapiens) (UniProt P54762); settings: at 1 µM
# T1 sequence (whole entry): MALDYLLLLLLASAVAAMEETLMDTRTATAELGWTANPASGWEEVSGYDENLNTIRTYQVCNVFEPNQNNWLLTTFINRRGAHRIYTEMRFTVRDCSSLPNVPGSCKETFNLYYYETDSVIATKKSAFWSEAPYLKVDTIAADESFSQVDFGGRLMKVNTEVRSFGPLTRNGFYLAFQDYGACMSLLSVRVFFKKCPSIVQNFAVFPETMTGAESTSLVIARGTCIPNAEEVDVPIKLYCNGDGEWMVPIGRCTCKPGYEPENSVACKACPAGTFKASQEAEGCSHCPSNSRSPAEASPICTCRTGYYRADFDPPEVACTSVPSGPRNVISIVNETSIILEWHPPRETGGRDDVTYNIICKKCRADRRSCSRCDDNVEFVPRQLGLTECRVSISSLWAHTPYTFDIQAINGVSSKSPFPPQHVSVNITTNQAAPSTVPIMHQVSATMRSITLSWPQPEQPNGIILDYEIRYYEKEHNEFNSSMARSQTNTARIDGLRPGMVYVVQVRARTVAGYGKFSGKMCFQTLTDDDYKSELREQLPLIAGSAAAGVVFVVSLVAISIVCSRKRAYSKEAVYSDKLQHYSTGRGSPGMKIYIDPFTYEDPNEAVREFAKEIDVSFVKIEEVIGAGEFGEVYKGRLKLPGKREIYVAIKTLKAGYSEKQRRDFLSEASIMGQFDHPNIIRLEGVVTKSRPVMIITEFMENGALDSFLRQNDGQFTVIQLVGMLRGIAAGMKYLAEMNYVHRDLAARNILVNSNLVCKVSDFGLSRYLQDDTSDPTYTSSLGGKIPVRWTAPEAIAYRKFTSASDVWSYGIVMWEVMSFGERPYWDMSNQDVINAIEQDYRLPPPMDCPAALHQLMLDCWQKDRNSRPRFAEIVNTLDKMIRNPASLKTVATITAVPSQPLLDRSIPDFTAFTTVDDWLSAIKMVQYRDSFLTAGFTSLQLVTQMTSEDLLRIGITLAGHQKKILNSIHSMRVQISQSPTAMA
# [2] = target: T1, Ephrin type-B receptor 1 (Homo sapiens); settings: at 10 µM
# [3] = target: T2, Ephrin type-B receptor 2 (Homo sapiens) (UniProt P29323); settings: at 1 µM
# T2 sequence (whole entry): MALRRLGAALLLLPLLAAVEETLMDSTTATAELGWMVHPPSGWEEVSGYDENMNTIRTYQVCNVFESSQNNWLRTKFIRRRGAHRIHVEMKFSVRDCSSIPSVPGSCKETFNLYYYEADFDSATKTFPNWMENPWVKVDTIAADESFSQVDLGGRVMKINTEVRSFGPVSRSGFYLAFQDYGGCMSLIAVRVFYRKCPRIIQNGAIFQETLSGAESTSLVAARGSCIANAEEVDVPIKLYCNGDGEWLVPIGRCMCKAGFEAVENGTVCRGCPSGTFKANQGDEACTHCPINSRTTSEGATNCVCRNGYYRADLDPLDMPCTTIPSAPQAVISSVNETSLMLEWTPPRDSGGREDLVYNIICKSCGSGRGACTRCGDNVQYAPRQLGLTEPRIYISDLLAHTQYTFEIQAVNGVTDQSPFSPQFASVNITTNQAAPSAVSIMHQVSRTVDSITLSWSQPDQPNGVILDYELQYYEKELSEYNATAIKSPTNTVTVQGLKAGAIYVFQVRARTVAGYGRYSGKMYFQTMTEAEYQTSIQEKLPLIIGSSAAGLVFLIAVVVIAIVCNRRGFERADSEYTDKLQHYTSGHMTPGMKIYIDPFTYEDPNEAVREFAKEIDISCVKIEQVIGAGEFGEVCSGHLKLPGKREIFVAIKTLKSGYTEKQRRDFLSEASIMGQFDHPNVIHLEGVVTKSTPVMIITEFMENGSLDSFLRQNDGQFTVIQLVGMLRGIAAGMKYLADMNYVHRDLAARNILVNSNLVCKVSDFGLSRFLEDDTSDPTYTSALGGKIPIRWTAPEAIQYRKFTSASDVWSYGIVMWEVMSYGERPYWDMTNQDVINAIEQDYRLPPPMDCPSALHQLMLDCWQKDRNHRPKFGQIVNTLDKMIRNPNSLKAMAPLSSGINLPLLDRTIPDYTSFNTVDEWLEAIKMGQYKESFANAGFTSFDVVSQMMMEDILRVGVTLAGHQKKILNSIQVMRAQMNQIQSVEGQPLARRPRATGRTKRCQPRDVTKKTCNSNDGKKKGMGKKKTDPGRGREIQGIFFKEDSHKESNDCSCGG
# [4] = target: T2, Ephrin type-B receptor 2 (Homo sapiens); settings: at 10 µM
# [5] = target: T3, Ephrin type-B receptor 3 (Homo sapiens) (UniProt P54753); settings: at 1 µM
# T3 sequence (whole entry): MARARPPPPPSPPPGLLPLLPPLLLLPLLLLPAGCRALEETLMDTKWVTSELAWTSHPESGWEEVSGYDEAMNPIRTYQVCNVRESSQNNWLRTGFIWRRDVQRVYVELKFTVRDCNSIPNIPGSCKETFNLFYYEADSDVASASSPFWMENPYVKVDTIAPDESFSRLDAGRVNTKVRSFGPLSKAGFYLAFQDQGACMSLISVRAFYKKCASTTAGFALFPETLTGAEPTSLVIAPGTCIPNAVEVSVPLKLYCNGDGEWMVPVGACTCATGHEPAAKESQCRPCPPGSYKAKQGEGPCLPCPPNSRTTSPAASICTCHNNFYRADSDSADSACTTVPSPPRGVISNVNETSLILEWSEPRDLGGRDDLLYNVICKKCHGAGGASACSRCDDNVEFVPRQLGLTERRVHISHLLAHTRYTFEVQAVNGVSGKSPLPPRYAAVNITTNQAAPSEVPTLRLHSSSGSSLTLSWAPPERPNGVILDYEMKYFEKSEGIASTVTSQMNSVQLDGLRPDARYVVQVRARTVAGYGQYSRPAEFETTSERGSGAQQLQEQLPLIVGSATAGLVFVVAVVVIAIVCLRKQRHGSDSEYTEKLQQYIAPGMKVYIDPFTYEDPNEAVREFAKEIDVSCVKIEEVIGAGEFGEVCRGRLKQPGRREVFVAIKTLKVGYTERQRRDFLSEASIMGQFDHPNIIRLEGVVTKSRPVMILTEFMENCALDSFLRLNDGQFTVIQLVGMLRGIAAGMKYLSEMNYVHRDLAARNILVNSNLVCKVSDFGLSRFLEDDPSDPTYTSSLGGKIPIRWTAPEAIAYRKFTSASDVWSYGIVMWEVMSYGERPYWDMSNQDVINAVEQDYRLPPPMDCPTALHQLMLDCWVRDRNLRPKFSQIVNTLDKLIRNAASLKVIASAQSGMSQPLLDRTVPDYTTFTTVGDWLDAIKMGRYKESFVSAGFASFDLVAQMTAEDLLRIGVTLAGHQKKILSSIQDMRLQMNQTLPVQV
# [6] = target: T4, Ephrin type-B receptor 4 (Homo sapiens) (UniProt P54760); settings: at 1 µM
# T4 sequence (whole entry): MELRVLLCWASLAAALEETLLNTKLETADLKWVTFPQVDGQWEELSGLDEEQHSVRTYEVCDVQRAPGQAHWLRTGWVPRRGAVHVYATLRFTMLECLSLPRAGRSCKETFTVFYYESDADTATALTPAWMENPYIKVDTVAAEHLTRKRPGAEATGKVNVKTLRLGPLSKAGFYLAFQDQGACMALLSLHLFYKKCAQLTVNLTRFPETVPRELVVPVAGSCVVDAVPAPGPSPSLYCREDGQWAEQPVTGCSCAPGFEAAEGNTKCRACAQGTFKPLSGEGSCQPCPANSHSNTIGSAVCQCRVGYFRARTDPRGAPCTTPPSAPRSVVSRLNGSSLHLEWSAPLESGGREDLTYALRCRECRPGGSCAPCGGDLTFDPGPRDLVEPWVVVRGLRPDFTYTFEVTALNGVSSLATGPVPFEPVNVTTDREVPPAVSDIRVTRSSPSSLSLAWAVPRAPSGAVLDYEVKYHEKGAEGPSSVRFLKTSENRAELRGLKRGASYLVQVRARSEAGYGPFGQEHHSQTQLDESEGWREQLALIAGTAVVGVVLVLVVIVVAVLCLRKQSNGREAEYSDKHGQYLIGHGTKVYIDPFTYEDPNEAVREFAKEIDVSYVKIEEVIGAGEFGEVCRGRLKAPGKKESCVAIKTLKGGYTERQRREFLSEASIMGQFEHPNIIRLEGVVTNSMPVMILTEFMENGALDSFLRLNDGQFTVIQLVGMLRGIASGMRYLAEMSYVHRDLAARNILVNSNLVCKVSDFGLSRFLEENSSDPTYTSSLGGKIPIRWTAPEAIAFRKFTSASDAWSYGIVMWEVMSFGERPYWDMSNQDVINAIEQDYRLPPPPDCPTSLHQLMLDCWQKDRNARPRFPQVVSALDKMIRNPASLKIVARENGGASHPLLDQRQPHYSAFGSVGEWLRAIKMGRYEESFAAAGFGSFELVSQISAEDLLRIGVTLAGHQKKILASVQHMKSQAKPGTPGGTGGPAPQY
# [7] = target: T4, Ephrin type-B receptor 4 (Homo sapiens); settings: at 10 µM
# [8] = target: Receptor tyrosine-protein kinase erbB-4 (Homo sapiens) (UniProt Q15303); settings: at 1 µM
# Sequence of Receptor tyrosine-protein kinase erbB-4 (Homo sapiens) (Q15303 whole entry): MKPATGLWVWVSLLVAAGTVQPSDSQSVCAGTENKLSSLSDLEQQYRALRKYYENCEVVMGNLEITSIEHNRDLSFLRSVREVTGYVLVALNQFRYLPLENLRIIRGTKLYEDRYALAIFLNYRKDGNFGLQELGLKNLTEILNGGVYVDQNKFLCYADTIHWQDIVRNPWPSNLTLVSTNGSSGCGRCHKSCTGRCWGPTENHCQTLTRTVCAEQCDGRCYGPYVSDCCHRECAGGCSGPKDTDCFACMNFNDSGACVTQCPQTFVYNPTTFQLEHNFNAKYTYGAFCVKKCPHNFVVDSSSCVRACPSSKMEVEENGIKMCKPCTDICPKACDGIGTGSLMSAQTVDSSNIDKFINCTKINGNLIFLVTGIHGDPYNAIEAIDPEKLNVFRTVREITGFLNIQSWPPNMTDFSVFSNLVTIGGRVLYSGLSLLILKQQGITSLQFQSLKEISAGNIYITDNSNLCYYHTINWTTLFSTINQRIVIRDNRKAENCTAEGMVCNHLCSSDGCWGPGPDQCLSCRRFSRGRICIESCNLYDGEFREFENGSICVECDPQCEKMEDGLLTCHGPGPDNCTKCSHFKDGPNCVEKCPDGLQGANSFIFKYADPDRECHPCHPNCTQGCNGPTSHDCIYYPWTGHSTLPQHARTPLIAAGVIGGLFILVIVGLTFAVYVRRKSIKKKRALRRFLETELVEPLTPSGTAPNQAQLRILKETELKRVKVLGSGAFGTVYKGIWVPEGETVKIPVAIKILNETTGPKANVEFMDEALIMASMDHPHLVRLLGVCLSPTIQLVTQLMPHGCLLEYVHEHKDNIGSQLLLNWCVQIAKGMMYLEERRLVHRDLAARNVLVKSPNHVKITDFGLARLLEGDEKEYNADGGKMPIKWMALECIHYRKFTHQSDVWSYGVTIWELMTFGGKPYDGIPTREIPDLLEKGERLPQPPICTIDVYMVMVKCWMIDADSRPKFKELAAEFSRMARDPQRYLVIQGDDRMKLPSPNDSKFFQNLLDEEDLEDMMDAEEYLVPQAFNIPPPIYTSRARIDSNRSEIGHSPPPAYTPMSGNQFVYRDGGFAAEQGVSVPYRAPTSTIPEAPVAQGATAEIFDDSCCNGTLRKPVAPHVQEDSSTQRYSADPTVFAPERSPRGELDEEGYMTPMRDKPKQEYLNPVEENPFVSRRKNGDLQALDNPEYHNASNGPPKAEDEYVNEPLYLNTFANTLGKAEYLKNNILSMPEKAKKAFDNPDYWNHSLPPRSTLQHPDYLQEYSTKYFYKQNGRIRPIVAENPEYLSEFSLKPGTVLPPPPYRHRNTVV
# [9] = target: Receptor tyrosine-protein kinase erbB-4 (Homo sapiens) (UniProt Q15303); settings: at 10 µM
structure (smiles),measurement,setting,value
CCCC(=O)Oc1ccc2[nH]c(C(=O)c3cc4ccccc4[nH]3)cc2c1,residual activity,[1],82%
same,residual activity,[2],108%
same,residual activity,[3],120%
same,residual activity,[4],131%
same,residual activity,[5],102% (inactive)
same,residual activity,[6],92%
same,residual activity,[7],101%
same,residual activity,[8],81%
same,residual activity,[9],95%

# From ChEMBL document CHEMBL2218924, “A broad activity screen in support of a chemogenomic map for kinase signalling research and drug discovery” (Biochem J, 2013)
